NPC1 prom act – qHTS Assay for NPC1 Promoter Activators | 2.4% of 320,000 active | AID 485313, 2010 | Huh7 NPC1 promoter luciferase reporter, 24 h | Potency, µM (top dose mostly 9.22 µM), without a hit: top-dose activation, usual class: activators; note: % of control where 0% means no effect; nearly all actives have a fitted effect of over 60% in size
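In 1536-well qHTS, Huh7 cells harboring an NPC1 promoter–luciferase construct received compound for 24 h; activation was quantified by luminescence following luciferase reagent addition.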
Rab9 promoter act – qHTS Assay for Rab9 Promoter Activators; Huh7 Rab9 promoter-luciferase reporter, luminescence, 24 h; Potency, µM (titrated, usually from 9.22 µM), without a hit: top-dose activation, negative = inhibition, usual class: activators; 2.8% of 320,000 active; note: % of control where 0% means no effect; nearly all actives have a fitted effect of over 60% in size
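Using Huh7 cells stably transfected with Rab9 promoter–luciferase, compounds were incubated 24 h at 37 °C, 5% CO2; luciferase luminescence was read 10 min after reagent addition.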
FLuc counter – qHTS profiling assay for firefly luciferase inhibitor/activator using purifed enzyme and Km concentrations of substrates (counterscreen for miR-21 project) | purified FLuc, Km substrates, luminescence inhibition | Potency, µM (highest dose often 57.5 µM), without a hit: top-dose activity change, negative = inhibition, actives largely listed as inhibitors | 6.9% of 360,000 active | AID 588342, 2011;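 note: plate controls were vehicle for no effect and reference inhibitor for full effect; nearly all actives have a fitted effect of over 55% in size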
Target sequence (P08659 whole entry, looked up): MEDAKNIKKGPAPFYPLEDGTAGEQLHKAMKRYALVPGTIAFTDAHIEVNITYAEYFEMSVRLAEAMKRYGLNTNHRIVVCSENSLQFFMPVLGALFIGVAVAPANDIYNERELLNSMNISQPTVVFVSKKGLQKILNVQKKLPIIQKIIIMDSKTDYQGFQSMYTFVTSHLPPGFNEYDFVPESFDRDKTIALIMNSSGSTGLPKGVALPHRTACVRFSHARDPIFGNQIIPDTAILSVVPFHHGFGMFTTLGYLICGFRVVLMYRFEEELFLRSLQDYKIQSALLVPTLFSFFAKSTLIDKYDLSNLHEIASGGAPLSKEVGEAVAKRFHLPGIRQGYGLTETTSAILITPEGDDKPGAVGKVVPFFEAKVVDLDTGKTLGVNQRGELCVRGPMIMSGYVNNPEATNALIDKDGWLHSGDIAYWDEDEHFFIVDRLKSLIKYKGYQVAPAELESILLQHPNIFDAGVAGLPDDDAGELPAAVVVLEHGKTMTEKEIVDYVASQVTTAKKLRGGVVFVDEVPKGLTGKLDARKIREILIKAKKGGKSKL
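Purified P. pyralis luciferase (10nM final) with 10uM D-luciferin and 10uM ATP (Km levels) in 50mM Tris acetate pH 7.5, 10mM Mg acetate, 0.01% Tween-20, 0.05% BSA; qHTS 6-point titration, ~60 µM downward; luminescence read.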
SMN2 splice enh – qHTS Assay for Enhancers of SMN2 Splice Variant Expression. HEK293 SMN2-luciferase splicing reporter, luminescence, 30-36 h. Potency, µM (top dose mostly 46.1 µM), for the others: top-dose activity change, positive = activation, usual class: activators. 2.8% of 210,000 active. AID 1458, 2008; note: % of control where 0% means no effect; nearly all actives have a fitted effect of over 55% in size
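HEK293 cells carry an SMN2 […]–luciferase reporter in which exon 7 inclusion puts luciferase in frame. Cells were plated 10-12 h before compound addition, then incubated 30-36 h at 37C. ONE-Glo luminescence was read; sodium butyrate at 4.5 mM final served as control.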
ELG1 genotox – qHTS screen for small molecules that induce genotoxicity in human embryonic kidney (HEK293T) cells expressing luciferase-tagged ELG1; HEK293T ELG1-luciferase reporter, luminescence, 16 h; Potency, µM (top dose mostly 46 µM), for the others: top-dose activity change, positive = activation, most hits filed as activators; 1.3% of 330,000 active; AID 504466, 2011; note: % of control where 0% means no effect; nearly all actives have a fitted effect of over 60% in size
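After overnight (16 hr) compound treatment at 37 °C, ELG1-luciferase HEK293T cells were lysed with ONE-Glo; luminescence quantified 30 min later at room temperature.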
p53 reactivation – qHTS assay for re-activators of p53 using a Luc reporter. H1299 p53-A138V BP100-luciferase reporter, luminescence, 24 h. Potency, µM (doses to about 92.2 µM), inactives show top-dose activity change, positive = activation, usual class: activators. 0.063% of 320,000 active. AID 504706, 2011; note: % of control where 0% means no effect; nearly all actives have a fitted effect of over 45% in size
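p53-null H1299 cells stably carrying temperature-sensitive p53-A138V and a BP100-luciferase reporter were pinned with compounds (4-point, 1:5 series) and held 24 hrs at 37 deg C. Luminescence was read 10 min after detection reagent.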
* = called active by the depositor; ? = inconclusive; . = no result shown; [ ] = dose if it differs, or a comment. In the library only some 7.4% were active in any assay of this set; here they are far more common. Calls come from the whole dose curve; as a rule, active = well fitted curve in the direction sought with a large enough effect; inconclusive = small, poorly fitted or top-dose-only effect, or another doubt; inactive = no such curve, though single readings can be large; an effect the other way counts as inactive or inconclusive. Potency is the fitted concentration of half-maximal effect.

SMILES	NPC1 prom act	Rab9 promoter act	FLuc counter	SMN2 splice enh	ELG1 genotox	p53 reactivation
Nc1nc(N)c(N=Nc2ccc(C(=O)O)cc2)c(N)n1	-1.6%	15.7%	-16.5%	.	-0.1%	-1.0%
COc1cccc(C=Nc2ccccc2C#N)c1O	-2.5%	-2.2%	2.69µM*	?	0.0%	2.8%
CC1CCCN(C(=S)Nc2ccc(F)cc2)C1 (stereo not given)	-1.1%	3.4%	-18.5%	0.1%	-5.0%	-8.2%
COc1cc(/C=C(\C#N)C(=O)Nc2ccccc2C(=O)O)cc(Cl)c1OC	-8.6%	-0.6%	26.9µM*	1.6%	-0.4%	-0.6%
COc1ccc(-n2nc(C(=O)N(C)C)nc2-c2ccccc2)cc1	0.2%	9.0%	-0.5%	.	1.0%	-10.8%
CCCOc1ccc(N/C=C/C(=O)c2ccc(OC)c(OC)c2)cc1	-4.7%	0.1%	?	.	1.3%	2.4%
Cc1cccc(NC(=O)Nc2ccc(C)c(C)c2)n1	?	?	2.13µM*	?	?	16.8%
Nc1nc(-c2ccccc2)c(N=Nc2cccc3ccccc23)s1	1.2%	-3.2%	26.9µM*	-27.9%	0.4%	-0.5%
O=C(NC(=S)Nc1cnc2ccccc2c1)c1ccccc1	?	3.55µM*	7.57µM*	11.2µM*	?	10.8%
CC(C)CSc1nnc(N)s1	1.2%	1.2%[1.84 µM]	-9.9%	-2.6%	2.7%	0.3%
COc1ccc(-c2ccc(N)cn2)cn1	17.5%	21.7%	?	.	15.3%	?
COc1ccc(-c2cc3cc4c(cc3cn2)OCO4)cc1	.	.	.	.	0.731µM*	16.4%
COc1ccc(-c2cc(C(=O)N3CCCCC3)c3ccccc3n2)cc1OC	-4.0%	-1.4%	?	.	-7.4%	-12.9%
O=C(COc1ccc(Br)cc1Cl)NC(=O)NC1CCCC1	29.3%	?	9.53µM*	.	?	?
COc1ccccc1-c1cc(-c2cc(Cl)ccc2O)n[nH]1	1.6%	-1.4%	2.4%	15.4%	2.8%	8.6%
COc1cccc(-c2nnc(-c3ccc(C(F)(F)F)cc3)o2)c1OC	26.3%	?	7.57µM*	17.8µM*	?	?
S=C1NCN2CCN(CC2)CNC(=S)C(=S)NCN2CCN(CC2)CNC1=S	.	.	.	8.9%[9.22 µM]	.	.
CC[N+](C)(CC)CCN1C(=O)c2ccccc2S1(=O)=O	.	.	.	-5.7%[9.22 µM]	.	.
O=C(CSc1nnc(Nc2ccccc2F)s1)c1cc2ccccc2o1	0.4%	1.7%	-18.2%	19.9%	-0.7%	18.8%
COc1ccc(/C=C/c2nnc(NC(=O)CSc3ccc(Cl)cc3)s2)cc1	?	?	-0.1%	10µM*	?	2.9%
COc1ncccc1-c1nnn(-c2ccc(C)cc2)n1	3.16µM*	3.16µM*	4.26µM*	.	9.2µM*	?
COc1ccccc1CNC(=O)c1csc2c1CCCC2	-0.7%	-3.6%	-19.4%	11.5%	2.5%	3.4%
Oc1[nH]c2ccccc2c1N=Nc1cccc(Cl)c1	29.6%	?	5.36µM*	.	?	?
O=C(O)c1ccc(/C=N/Nc2ccc(F)cc2F)cc1	0.316µM*	0.112µM*	0.536µM*	1.78µM*	?	-13.1%
CC[C@@H]1CC(=O)N(SC[C@H](N)C(=O)O)C1=O	.	.	.	-2.7%[9.22 µM]	.	.
CC1(C)S[C@@H]2[C@H](NC(=O)C(N)c3ccccc3)C(=O)N2[C@H]1C(=O)O (stereo not given in full)	.	.	.	2.5%[20.6 µM]	.	.

Bioassay records from PubChem.
